Compound activity from PubChem.
Pf growth 48h = Primary qHTS for delayed death inhibitors of the malarial parasite plastid, 48 hour incubation; Potency, µM (highest dose often 28.7 µM), inactives show top-dose activity change, negative = inhibition, usual class: inhibitors; AID 504832, 2011; P. falciparum luciferase growth in erythrocytes, 48 h; 310,000 compounds, 5.9% hits; active = well fitted inhibition curve with a large enough effect; inconclusive = small, poorly fitted or top-dose-only effect, or another doubt; inactive = no such curve, though single readings can be large or run the other way; also: potency is read from the fitted curve at half-maximal effect; % is scaled to controls: 0 for no effect and ±100 for the full control effect
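Growth was read as firefly luciferase luminescence after a 48 h, 37 C, 5% CO2 exposure of compounds to reporter-bearing P. falciparum cultures (0.1% parasitemia, 2% hematocrit final) in Albumax-supplemented RPMI 1640.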
Pf growth 96h = Primary qHTS for delayed death inhibitors of the malarial parasite plastid, 96 hour incubation. P. falciparum luciferase reporter growth, 96 h. Potency, µM (highest dose often 28.7 µM), for the others: at the top dose activity change, negative = inhibition, actives largely listed as inhibitors. 320,000 compounds, 6.9% hits; active = well fitted inhibition curve with a large enough effect; inconclusive = small, poorly fitted or top-dose-only effect, or another doubt; inactive = no such curve, though single readings can be large or run the other way; also: potency is read from the fitted curve at half-maximal effect; % is scaled to controls: 0 for no effect and ±100 for the full control effect
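Two-generation exposure (96 h) targets delayed-death phenotype. Reporter parasites carrying integrated firefly luciferase, in red cells at 2% hematocrit and 0.05% parasitemia final, kept at 37 C, 5% CO2; luminescence loss indicates inhibition.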
Shiga toxin inh = A qHTS for Small Molecule Inhibitors of Shiga Toxin. Vero cells, Shiga toxin protein synthesis inhibition reporter. inhibition, % at 38.7 µM. 290,000 compounds, 9.2% hits; in the data active = inhibition mostly above about 28%, no sharp cut-off; inactive = mostly below about 43%; also: 0% is about no effect
SARS PLpro yeast = qHTS of Yeast-based Assay for SARS-CoV PLP; 330,000 compounds, 0.19% hits; Potency, µM (series often up to 32.9 µM), for inactives: at the highest dose activity, positive = growth rescue, usual class: activators; S. cerevisiae expressing SARS-CoV PLpro, growth rescue; AID 485353, 2010; also: potency is read from the fitted curve at half-maximal effect; 0% is about no effect; nearly all actives have a fitted effect of over 55% in size
Cycloheximide cs = Cycloheximide Counterscreen for Small Molecule Inhibitors of Shiga Toxin; 300,000 compounds, 12% hits; AID 2314, 2010; max response, %; cell reporter, cycloheximide protein synthesis inhibition counterscreen; in the data active = max response mostly above about 13%, no sharp cut-off; inactive = mostly below about 14%; also: read at 38.3 µM for the half of the compounds with a filed dose; 0% is about no effect
NS1 inh = qHTS Assay for Inhibitors of Influenza NS1 Protein Function; Potency, µM (highest dose often 46.1 µM), without a hit: at the top dose activity, positive = more growth; 270,000 compounds, 0.4% hits; also: potency is read from the fitted curve at half-maximal effect; actives are rising curves; nearly all actives have a fitted effect of over 50% in size
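In this qHTS, NS1 from influenza A is expressed in budding yeast, where it slows growth. Cells are switched from glucose to 2% galactose medium (pH 6.0, -URA), treated with compound, and growth recovery is read at OD600.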
* = called active by the depositor; i = inactive; ? = inconclusive; . = not tested or not shown. An excerpt weighted towards active compounds, which were near 21% of everything screened. Unless noted, calls follow the shape of the full dose curve.

SMILES | Pf growth 48h | Pf growth 96h | Shiga toxin inh | SARS PLpro yeast | Cycloheximide cs | NS1 inh
CCC1CCCCN1S(=O)(=O)c1ccc(C(=O)Nc2nnc(C3CC3)o2)cc1 (stereo not given) | 13µM* | ? | -14 | 13% | -4 | -53%
Cc1ccc(NC(=O)c2ccco2)c(NC(=O)c2ccccc2)c1 | 16% | -28% | -6 | -2% | -6 | -4%
Cc1cccc(N2C(=S)NC3c4ccccc4OC2(C)C3C(=O)N(C)C)c1 (stereo not given) | 4% | 9.3µM* | 8 | 4% | 2 | .
O=C(c1cccs1)N(C(=O)c1cccs1)c1ccc(Br)cn1 | 184% | . | 57 | -32% | 37* | -127%
Cc1cccc(C)c1NC(=O)COC(=O)c1cccnc1 | -19% | 49% | -4 | 0% | 2 | 1%
CCc1nnc(NC(=O)c2ccc(S(=O)(=O)N3CCCC(C)C3)cc2)o1 (stereo not given) | ? | ? | -7 | 2% | -2 | -29%
Cc1ccc(NC(=O)CN(C)C(C)C(=O)Nc2ccc(S(=O)(=O)N3CCCC3)cc2)cc1 (stereo not given) | 12µM* | 12µM* | . | 0% | . | .
CCN(CC)C(=O)COc1coc(CN2CCN(c3ccc(F)cc3)CC2)cc1=O | 9% | ? | -8 | 0% | -3 | 14%
COc1ccc2cc(CO)c3cc(OC)c(OC)cc3c2c1 | . | . | . | -4% | . | .
COc1ccccc1N1CCN(/N=C/c2ccc(C(=O)O)cc2)CC1 | 254% | ? | 154* | 2% | 48* | 5%
O=C(N/N=C/c1cccc2cccnc12)c1ccccc1O | ? | 0% | 84* | -3% | 32* | -66%
CCN(CC)C(=O)CNC(=O)c1nn(-c2ccc(OC)c(Cl)c2)c(=O)c2ccccc12 | 4.1µM* | -21% | 3 | -1% | -1 | 10%
COc1ccc(S(=O)(=O)N2CCCCCC2)cc1C(=O)NCc1cccs1 | 15µM* | ? | . | -1% | . | .
CCc1ccc(C(=O)CSc2ncn[nH]2)cc1 | 87% | ? | 76* | -5% | 30* | -12%
Cc1ccccc1-n1c(=O)/c(=C\c2ccco2)s/c1=C(/C#N)C(=O)Nc1ccccc1 | 1.5µM* | 10% | -3 | ? | 8 | 14%
Cc1ccc(C)c(S(=O)(=O)N2CCN(CC(=O)NC(=O)NCc3ccco3)CC2)c1 | 0% | -20% | -6 | 2% | -3 | -1%
Cc1ccc(C(=O)NNC(=O)c2ccc(Br)s2)cc1S(=O)(=O)N1CCOCC1 | -21% | -22% | . | 0% | . | .
COc1ccc(C(=O)CC(=O)C(=O)Nc2ccccc2C(F)(F)F)cc1 | . | -10% | 5 | 2% | 0 | -2%
O=C(NC(CO)(CO)CO)[C@@H]1CCCN1S(=O)(=O)c1cccc2cccnc12 | 25% | 0% | . | 1% | . | .
Cn1cc(CCC(=O)N2CCCC(CCC(=O)NCc3ccccc3F)C2)cn1 (stereo not given) | 10% | ? | 18 | 0% | 3 | -4%
O=C(Nc1cccc([N+](=O)[O-])c1)c1ccc(CN2CCOCC2)cc1 | 145% | 12µM* | 85* | 11% | 39* | 27%
COc1ccc(C(=O)c2sc(NC(C)C)nc2N)cc1OC | -26% | ? | -16 | 12% | 0 | 0%
COC(=O)C1=C(C)N(Cc2ccccc2)C(=NCCc2cccnc2)N[C@H]1c1ccccc1 | ? | 15µM* | 1 | -6% | -3 | -26%
CNS(=O)(=O)c1cccc(C(=O)OCC(=O)Nc2sc3c(c2C#N)CCCCC3)c1 | 22% | 12% | 44* | -1% | 26* | 2%
Cc1cccc(NS(=O)(=O)c2ccc(C(=O)N3CCN(c4ccccc4O)CC3)cc2)c1C | ? | ? | -6 | -3% | -2 | -1%
SMILES | Pf growth 48h | Pf growth 96h | Shiga toxin inh | SARS PLpro yeast | Cycloheximide cs | NS1 inh
CCOC(=O)C(=O)Nc1ccccc1C(N)=O | . | 21% | -2 | 0% | -2 | -1%
COc1ccc(S(=O)(=O)N(CC(=O)NC2CC2)c2ccc(C)cc2)cc1 | -8% | ? | 9 | 1% | 2 | -1%
CCOC(=O)C1=C(C)N=C2SCCC(=O)N2[C@@H]1c1cccs1 | 10µM* | 6% | -5 | -1% | -2 | -2%
CC(C)CN=C(N)N=C(N)N | . | . | . | . | . | -3%
COc1ccccc1OCCNC(=O)c1cc(F)c(F)cc1Cl | 38% | ? | 25* | 10% | 30* | 17%
CN1C(=O)C2(Nc3ccccc3-c3nc4ccccc4n32)c2ccccc21 (stereo not given) | 8.3µM* | -8% | 6 | 0% | 7 | -37%
COc1ccc(CNC(=O)CN(Cc2ccco2)C(=O)CNS(=O)(=O)c2ccc(F)cc2)cc1 | 19% | -19% | -6 | 2% | -5 | 0%
CCn1c(CC(=O)Nc2ccc(F)cc2)nnc1SCC(=O)NC1CCCC1 | 25% | 99% | -5 | -2% | -3 | 3%
CC(C)OCCCNC(=S)NNC(=O)c1ccc(Cl)c(Cl)c1 | 46% | -16% | 66* | 0% | 29* | 1%
O=C(Nc1ccc(N2C(=O)C3CCCCC3C2=O)cc1Cl)c1cccs1 (stereo not given) | 13% | 14% | 31 | -3% | 18* | .
CN1C(=O)N(CC(=O)Nc2cccc(S(=O)(=O)N(C)c3ccccc3)c2)C(=O)C12CCCCC2 | 15µM* | ? | . | 1% | . | .
COc1ccc2c(c1)C(=O)c1ccccc1CO2 | . | ? | 117* | -16% | 53* | 6%
COc1ccc(C(=O)/C=C/c2ccc(OC)cc2OC)c(O)c1 | 187% | 37% | 72* | 0% | 43* | 1%
COc1c(O)cc2c(c1O)C(=O)CC(c1ccccc1)O2 (stereo not given) | 65% | ? | 71* | -4% | 44* | -48%
NCC(=O)NCC(=O)OCc1ccccc1 | 12% | 2% | -2 | 1% | -5 | .
CSC(=S)N/N=C/c1ccc(N(C)C)cc1 | 54% | ? | 68* | 4% | 43* | .
Cc1c(N=Nc2ccc(O)cc2)c(=O)n(-c2ccccc2)n1C | 15% | ? | -8 | 0% | -1 | 20%
Cc1ccccc1OCC(=O)Nc1ccc2c(c1)n(C)c(=O)n2C | ? | -19% | -4 | -1% | 2 | .
COc1ccc(CCNC(=O)c2[nH]c(C)c(C(C)=O)c2C)cc1 | -17% | . | -19 | 0% | -4 | -3%
c1ccc(-c2ccc(-c3nc(-c4ccccn4)no3)cc2)cc1 | . | ? | -6 | -35% | -8 | -64%
Cn1c(=O)cc(SCC(=O)NCCC2=CCCCC2)c2cc(Cl)ccc21 | 23% | ? | -5 | -9% | 1 | 6%
O=C(Nc1ccccc1C(=O)N1CCCCC1)NC1CCCCC1 | -3% | -5% | -13 | 1% | -2 | -1%
